# Source: the supplement of paper PMC4466140
# B1: unnamed (peptide)
# chain: QDKEGIPPDQQRLIF
# Assays:
# Test in all cases: SPOT peptide array binding signal intensity (averaged, normalized) (arbitrary units (background-subtracted, floor 0; scale differs between SH3 domains)); higher = stronger binding of the SH3 domain to the peptide
# AgAbp1 = target: AgAbp1
# Procedure, shortened: (§1)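 GST-fused SH3 domains from four yeast species were expressed in E. coli BL21(DE3), purified on glutathione Sepharose and incubated at 10 μg/ml overnight at 4°C in TBS-based blocking buffer on cellulose membranes carrying synthetic 15-mer peptides, with cysteines replaced by serines. Bound protein was detected with anti-GST antibody, an HRP anti-mouse secondary and luminol, then imaged and quantified with Genespotter. Binding signal is the normalized, background-subtracted spot intensity averaged over replicates, in arbitrary units that differ between domains.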
# AgBbc1 = target: AgBbc1
# Procedure, shortened: as §1
# AgBem1-D1 = target: AgBem1-D1
# Procedure, shortened: as §1
# AgBzz1-D1 = target: AgBzz1-D1
# Procedure, shortened: as §1
# AgBzz1-D2 = target: AgBzz1-D2
# Procedure, shortened: as §1
# AgCyk3 = target: AgCyk3
# Procedure, shortened: as §1
# AgFus1 = target: AgFus1
# Procedure, shortened: as §1
# AgHof1 = target: AgHof1
# Procedure, shortened: as §1
# AgHse1 = target: AgHse1
# Procedure, shortened: as §1
# AgLsb1 = target: AgLsb1
# Procedure, shortened: as §1
# AgLsb4 = target: AgLsb4
# Procedure, shortened: as §1
# AgMyo5 = target: AgMyo5
# Procedure, shortened: as §1
# AgNbp2 = target: AgNbp2
# Procedure, shortened: as §1
# AgRvs167 = target: AgRvs167
# Procedure, shortened: as §1
# AgSho1 = target: AgSho1
# Procedure, shortened: as §1
# AgSla1-D1-D2 = target: AgSla1-D1-D2
# Procedure, shortened: as §1
# AgSla1-D3 = target: AgSla1-D3
# Procedure, shortened: as §1
# CaAbp1-D1 = target: CaAbp1-D1
# Procedure, shortened: as §1
# CaAbp1-D2 = target: CaAbp1-D2
# Procedure, shortened: as §1
# CaBbc1 = target: CaBbc1
# Procedure, shortened: as §1
# CaBem1-D1 = target: CaBem1-D1
# Procedure, shortened: as §1
# CaBzz1-D1 = target: CaBzz1-D1
# Procedure, shortened: as §1
# CaBzz1-D2 = target: CaBzz1-D2
# Procedure, shortened: as §1
# CaCyk3 = target: CaCyk3
# Procedure, shortened: as §1
# CaFus1 = target: CaFus1
# Procedure, shortened: as §1
# CaHof1 = target: CaHof1
# Procedure, shortened: as §1
# CaHse1 = target: CaHse1
# Procedure, shortened: as §1
# CaLsb1 = target: CaLsb1
# Procedure, shortened: as §1
# CaLsb4 = target: CaLsb4
# Procedure, shortened: as §1
# CaMyo5 = target: CaMyo5
# Procedure, shortened: as §1
# CaNbp2 = target: CaNbp2
# Procedure, shortened: as §1
# CaRvs167 = target: CaRvs167
# Procedure, shortened: as §1
# CaRvs167-3 = target: CaRvs167-3
# Procedure, shortened: as §1
# CaSho1 = target: CaSho1
# Procedure, shortened: as §1
# CaSla1-D1-D2 = target: CaSla1-D1-D2
# Procedure, shortened: as §1
# CaSla1-D3 = target: CaSla1-D3
# Procedure, shortened: as §1
# ScAbp1 = target: ScAbp1
# Procedure, shortened: as §1
# ScBbc1 = target: ScBbc1
# Procedure, shortened: as §1
# ScBem1-D1 = target: ScBem1-D1
# Procedure, shortened: as §1
# ScBzz1-D1 = target: ScBzz1-D1
# Procedure, shortened: as §1
# ScBzz1-D2 = target: ScBzz1-D2
# Procedure, shortened: as §1
# ScCyk3 = target: ScCyk3
# Procedure, shortened: as §1
# ScFus1 = target: ScFus1
# Procedure, shortened: as §1
# ScHof1 = target: ScHof1
# Procedure, shortened: as §1
# ScHse1 = target: ScHse1
# Procedure, shortened: as §1
# ScLsb1 = target: ScLsb1
# Procedure, shortened: as §1
# ScLsb2 = target: ScLsb2
# Procedure, shortened: as §1
# ScLsb3 = target: ScLsb3
# Procedure, shortened: as §1
# ScLsb4 = target: ScLsb4
# Procedure, shortened: as §1
# ScMyo3 = target: ScMyo3
# Procedure, shortened: as §1
# ScMyo5 = target: ScMyo5
# Procedure, shortened: as §1
# ScNbp2 = target: ScNbp2
# Procedure, shortened: as §1
# ScPex13 = target: ScPex13
# Procedure, shortened: as §1
# ScRvs167 = target: ScRvs167
# Procedure, shortened: as §1
# ScSho1 = target: ScSho1
# Procedure, shortened: as §1
# ScSla1-D1-D2 = target: ScSla1-D1-D2
# Procedure, shortened: as §1
# ScSla1-D3 = target: ScSla1-D3
# Procedure, shortened: as §1
# SpAbp1-D1 = target: SpAbp1-D1
# Procedure, shortened: as §1
# SpBbc1 = target: SpBbc1
# Procedure, shortened: as §1
# SpBzz1-D1 = target: SpBzz1-D1
# Procedure, shortened: as §1
# SpBzz1-D2 = target: SpBzz1-D2
# Procedure, shortened: as §1
# SpCyk3 = target: SpCyk3
# Procedure, shortened: as §1
# SpHof1 = target: SpHof1
# Procedure, shortened: as §1
# SpHof1-2 = target: SpHof1-2
# Procedure, shortened: as §1
# SpHof1-3 = target: SpHof1-3
# Procedure, shortened: as §1
# SpHse1 = target: SpHse1
# Procedure, shortened: as §1
# SpLsb1 = target: SpLsb1
# Procedure, shortened: as §1
# SpLsb4 = target: SpLsb4
# Procedure, shortened: as §1
# SpMyo1 = target: SpMyo1
# Procedure, shortened: as §1
# SpNbp2 = target: SpNbp2
# Procedure, shortened: as §1
# SpPex13 = target: SpPex13
# Procedure, shortened: as §1
# SpRvs167 = target: SpRvs167
# Procedure, shortened: as §1
# SpSla1-D1-D2 = target: SpSla1-D1-D2
# Procedure, shortened: as §1
# SpSla1-D3 = target: SpSla1-D3
# Procedure, shortened: as §1
binder,measurement,setting,value
B1,SPOT peptide array binding signal intensity,AgAbp1,≤ 0
same,SPOT peptide array binding signal intensity,AgBbc1,≤ 0
same,SPOT peptide array binding signal intensity,AgBem1-D1,≤ 0
same,SPOT peptide array binding signal intensity,AgBzz1-D1,≤ 0
same,SPOT peptide array binding signal intensity,AgBzz1-D2,≤ 0
same,SPOT peptide array binding signal intensity,AgCyk3,≤ 0
same,SPOT peptide array binding signal intensity,AgFus1,≤ 0
same,SPOT peptide array binding signal intensity,AgHof1,≤ 0
same,SPOT peptide array binding signal intensity,AgHse1,≤ 0
same,SPOT peptide array binding signal intensity,AgLsb1,≤ 0
same,SPOT peptide array binding signal intensity,AgLsb4,≤ 0
same,SPOT peptide array binding signal intensity,AgMyo5,0.75
same,SPOT peptide array binding signal intensity,AgNbp2,≤ 0
same,SPOT peptide array binding signal intensity,AgRvs167,0.333
same,SPOT peptide array binding signal intensity,AgSho1,≤ 0
same,SPOT peptide array binding signal intensity,AgSla1-D1-D2,≤ 0
same,SPOT peptide array binding signal intensity,AgSla1-D3,≤ 0
same,SPOT peptide array binding signal intensity,CaAbp1-D1,≤ 0
same,SPOT peptide array binding signal intensity,CaAbp1-D2,≤ 0
same,SPOT peptide array binding signal intensity,CaBbc1,≤ 0
same,SPOT peptide array binding signal intensity,CaBem1-D1,≤ 0
same,SPOT peptide array binding signal intensity,CaBzz1-D1,≤ 0
same,SPOT peptide array binding signal intensity,CaBzz1-D2,≤ 0
same,SPOT peptide array binding signal intensity,CaCyk3,≤ 0
same,SPOT peptide array binding signal intensity,CaFus1,≤ 0
same,SPOT peptide array binding signal intensity,CaHof1,≤ 0
same,SPOT peptide array binding signal intensity,CaHse1,≤ 0
same,SPOT peptide array binding signal intensity,CaLsb1,≤ 0
same,SPOT peptide array binding signal intensity,CaLsb4,≤ 0
same,SPOT peptide array binding signal intensity,CaMyo5,10.8
same,SPOT peptide array binding signal intensity,CaNbp2,≤ 0
same,SPOT peptide array binding signal intensity,CaRvs167,≤ 0
same,SPOT peptide array binding signal intensity,CaRvs167-3,3
same,SPOT peptide array binding signal intensity,CaSho1,≤ 0
same,SPOT peptide array binding signal intensity,CaSla1-D1-D2,≤ 0
same,SPOT peptide array binding signal intensity,CaSla1-D3,≤ 0
same,SPOT peptide array binding signal intensity,ScAbp1,8
same,SPOT peptide array binding signal intensity,ScBbc1,≤ 0
same,SPOT peptide array binding signal intensity,ScBem1-D1,≤ 0
same,SPOT peptide array binding signal intensity,ScBzz1-D1,18
same,SPOT peptide array binding signal intensity,ScBzz1-D2,26
same,SPOT peptide array binding signal intensity,ScCyk3,≤ 0
same,SPOT peptide array binding signal intensity,ScFus1,≤ 0
same,SPOT peptide array binding signal intensity,ScHof1,≤ 0
same,SPOT peptide array binding signal intensity,ScHse1,≤ 0
same,SPOT peptide array binding signal intensity,ScLsb1,≤ 0
same,SPOT peptide array binding signal intensity,ScLsb2,≤ 0
same,SPOT peptide array binding signal intensity,ScLsb3,≤ 0
same,SPOT peptide array binding signal intensity,ScLsb4,≤ 0
same,SPOT peptide array binding signal intensity,ScMyo3,≤ 0
same,SPOT peptide array binding signal intensity,ScMyo5,7
same,SPOT peptide array binding signal intensity,ScNbp2,≤ 0
same,SPOT peptide array binding signal intensity,ScPex13,≤ 0
same,SPOT peptide array binding signal intensity,ScRvs167,1
same,SPOT peptide array binding signal intensity,ScSho1,≤ 0
same,SPOT peptide array binding signal intensity,ScSla1-D1-D2,≤ 0
same,SPOT peptide array binding signal intensity,ScSla1-D3,≤ 0
same,SPOT peptide array binding signal intensity,SpAbp1-D1,≤ 0
same,SPOT peptide array binding signal intensity,SpBbc1,≤ 0
same,SPOT peptide array binding signal intensity,SpBzz1-D1,≤ 0
same,SPOT peptide array binding signal intensity,SpBzz1-D2,≤ 0
same,SPOT peptide array binding signal intensity,SpCyk3,≤ 0
same,SPOT peptide array binding signal intensity,SpHof1,≤ 0
same,SPOT peptide array binding signal intensity,SpHof1-2,0.5
same,SPOT peptide array binding signal intensity,SpHof1-3,20
same,SPOT peptide array binding signal intensity,SpHse1,≤ 0
same,SPOT peptide array binding signal intensity,SpLsb1,≤ 0
same,SPOT peptide array binding signal intensity,SpLsb4,≤ 0
same,SPOT peptide array binding signal intensity,SpMyo1,≤ 0
same,SPOT peptide array binding signal intensity,SpNbp2,≤ 0
same,SPOT peptide array binding signal intensity,SpPex13,≤ 0
same,SPOT peptide array binding signal intensity,SpRvs167,≤ 0
same,SPOT peptide array binding signal intensity,SpSla1-D1-D2,≤ 0
same,SPOT peptide array binding signal intensity,SpSla1-D3,≤ 0
